# Hit rate of the full screen: of about 340,000 compounds, about 1,000 (0.29%) were called active. The list is a sample of the results. Potency and affinity values are given separately. Values without a mark were called inactive. Rule as the data show it: inconclusive = inhibition above about 27% without an active follow-up result; inactive = below that.
# Assay: H1N1 influenza NS1A inhibitors, functional cell based assay (AID 504329)
# Details: percent inhibition, at 12.5 µM, hits give high values
row,Structure (SMILES),inhibition
1,O=C(N/N=C/c1ccccn1)c1ccc(N/N=C/c2ccccn2)cc1,1.09%
2,C(=N\Nc1nncc2ccccc12)/c1ccccc1,-20.6%
3,C(=N\Nc1nc2ccccc2[nH]1)/c1ccccn1,17.1%
4,Cc1csc(N/N=C/c2ccccn2)n1,7.11%
5,Cc1cccc(/C=N/Nc2nncc3ccccc23)c1,3.05%
6,C=CCn1c(SCC(=O)NCc2ccc3c(c2)OCO3)nnc1C1COc2ccccc2O1 (centres undefined),-2.53%
7,CCC(C)[C@H](NC(=O)N1CCn2c1nc1ccccc12)C(=O)NCCc1ccccc1 (some centres undefined),4.3%
8,COc1cccc(-c2ccc(NC(=O)C3CCCN(CCCn4nc(C)cc4C)C3)cc2)c1 (centres undefined),3.69%
9,N#Cc1c(C(F)(F)F)cc(-c2ccccc2)n(N)c1=O,-8.39%
10,O=C(Nc1ccon1)c1ccc(Cl)c(S(=O)(=O)N2CCCCC2)c1,-6.8%
11,CCc1n[nH]c(=S)n1/N=C/c1ccccn1,-4.28%
12,S=c1[nH]nc(C2CCCCC2)n1/N=C/c1ccccn1,-8.07%
13,Cc1ccc(CNC(=O)CSc2ccc(-c3ccccn3)nn2)cc1,14.6%
14,O=C(CSc1ccc(-c2ccccn2)nn1)NCc1ccccc1,1.11%
15,COc1cccc(CNC(=O)CSc2ccc(-c3ccco3)nn2)c1,-0.85%
16,COc1cccc(CNC(=O)CSc2ccc(-c3cccs3)nn2)c1,5.92%
17,O=C(O)C1CCCCC1C(=O)Nc1ccc(S(=O)(=O)N2CCCCC2)cc1 (centres undefined),4.7%
18,CCCC(C)C1(CC)C(=O)NC(=O)N=C1N (centres undefined),-9.22%
19,O=C(NCc1cccnc1)c1ccccc1NS(=O)(=O)c1ccccc1,-3.37%
20,CCOC(=O)C1CCCN(c2c(N3CCN(c4ccccn4)CC3)c(=O)c2=O)C1 (centres undefined),6.61%
21,CCCCCOc1ccc(C(=O)NCCC(=O)NCCCC(=O)OCC)cc1,-5.18%
22,CC1(C)CC(=O)C2=C(C1)Nc1ccccc1NC2c1ccc(F)c(F)c1 (centres undefined),-6.87%
23,Cc1[nH][nH]c(=O)c1C(c1c(C)[nH][nH]c1=O)c1cn(Cc2ccc(Cl)c(Cl)c2)c2ccccc12,17.4%
24,O=C(O)Cc1cn(Cc2ccc(F)cc2)c2ccccc12,5.18%
25,CCN(CC)c1ccc(CNc2nc3ccccc3n2CCN2CCOCC2)cc1,5.53%

row,Structure (SMILES),inhibition
1,COc1ccc(CNc2nc3ccccc3n2CCN2CCCCC2)cc1,8.37%
2,CC(C)C[C@@H](CNCC(=O)[C@H](CC(C)C)NC(=O)c1[nH]cnc1C(=O)N[C@H](CN)CC(C)C)NC(=O)c1nc[nH]c1C(=O)N[C@@H](Cc1ccccc1)C(=O)O,-21.2%
3,COC(=O)c1scc(C)c1NC(=O)c1ccccc1F,-2.27%
4,COc1cccc(OC)c1C(=O)Nc1nnc(-c2ccc(F)cc2)s1,-7.27%
5,CCN(CC)c1ccc(/C=N/N(c2ccccc2)c2ccccc2)c(O)c1,-0.39%
6,CCN(CC)c1ccc2nc3ccccc3[n+](CC)c2c1,25.1%
7,N#Cc1nc(COc2cccc(Cl)c2)oc1N1CCN(c2ccccc2)CC1,-10.8%
8,O=C1C(c2c(O)[nH]c3ccccc23)=Nc2ccccc21,4.56%
9,CC(=O)Nc1c(O)c2ccccc2[nH]c1=O,-0.37%
10,COc1ccc(CCNC(=O)c2ccc(CS(=O)(=O)Cc3cccc(C)c3)o2)cc1OC,1.57%
11,O=C(CN1C(=O)c2ccccc2C1=O)Nc1cccc(Cl)c1,-5.21%
12,Nc1ccc2cn[nH]c2c1,0.77%
13,Nc1ccc2nc(-c3cccc(-c4nc5ccc(N)cc5[nH]4)n3)[nH]c2c1,16.6%
14,O=C(OCCn1c(=S)sc2ccccc21)c1ccccc1,-0.85%
15,O=C(c1ccccc1)c1ccc(C(=O)N2CCOCC2)cc1,2.77%
16,O=C(CSc1nnc(-c2cccnc2)o1)Nc1ccccn1,19%
17,CC(=O)Nc1ccc(NC(=O)CSc2nnc(-c3cccnc3)o2)cc1,-1.5%
18,CCOC(=O)C1CCCN(c2c(NCCc3ccc(S(N)(=O)=O)cc3)c(=O)c2=O)C1 (centres undefined),-1.2%
19,Cc1ccc2c(CN(C)Cc3ccc(OC(F)F)cc3)cc(=O)oc2c1C,-13.7%
20,CN(Cc1nccs1)C(=O)C1CCC(=O)N(Cc2ccccc2F)C1 (centres undefined),-7.1%
21,COc1cccc(/C=C2\SC(=S)N(CCCC(=O)N3CCCCC3)C2=O)c1,13.4%
22,COc1cccc(/C=C2\SC(=S)N(CCC(=O)N3CCCCC3)C2=O)c1,-7.67%
23,S=c1[nH]cnc2scc(-c3ccccc3)c12,2.25%
24,S=c1[nH]c(-c2ccccc2)cs1,-8.02%

# — PubChem BioAssay AID504329 (Southern Research Specialized Biocontainment Screening …, 2011)
